# In PubChem BioAssay (NCATS):
# Records with an inconclusive call do not appear. Calls of active or inactive are those of the source. The call rests on the fitted dose curve; in most records, active means well fitted inhibition curve with a large enough effect; inconclusive means small, poorly fitted or top-dose-only effect; inactive means no such curve, though single readings can be large or run the other way.
# Test: Primary fluorescence-based thiol-reactive (MSTI) qHTS assay for identification of artifact compounds. (AID 1845221); further: nearly all actives have a fitted effect of over 65% in size;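 on activity change, negative = thiol reactive: thiol-reactive compounds lower the probe fluorescence signal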
# Details: MSTI thiol-reactivity probe, 1 h; series mostly up to 53.8 µM; activity change, negative = thiol reactive: at the top concentration
# Outline: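 In PBS pH 7.4 with 2% DMSO, each compound met 4 uM MSTI for one hour at ambient temperature, shielded from light, before fluorescence detection.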
# Potency means the concentration at half of the fitted maximal effect.
Structure (SMILES),"activity change, negative = thiol reactive",Potency
CN(C)S(=O)(=O)c1ccc(NC(=S)N2CCC(C(O)(c3ccccc3)c3ccccc3)CC2)cc1,503% (inactive),–
CC(=O)Nc1nc(C)c(-c2nc(N3CCCC(O)C3)no2)s1 (stereo unspecified),53.8% (inactive),–
O=C(Nc1ccccc1C(=O)NC1CCCCNC1=O)c1cc2ccccc2s1 (stereo unspecified),27.9% (inactive),–
CN(C)C(=O)Nc1cccc(-c2ccc(N(C)C)cc2)c1,–,2670 nM (active)
Fc1ccc(N2CCCCC2)c(NC(=S)c2ccncc2)c1,-7.02% (inactive),–
Cc1[nH]c(/C=C2\C(=O)Nc3cc(-c4ccccc4)ccc32)c(C)c1CCC(=O)O,–,670 nM (active)
COc1cc2ncc(-c3ccccc3)nc2cc1OC,86.4% (inactive),–
CCCCCc1ccc(/C=C/C(=O)Nc2cc(Cl)ccc2C(=O)O)cc1,227% (inactive),–
Cc1cc(N2CCOCC2)ccc1Nc1nc(NC2CCCCC2)c2[nH]cnc2n1,–,1680 nM (active)
COC(=O)c1ccc2c(c1)[nH]c1ncnc(NCCCN3CCCCC3)c12,7.93% (inactive),–
CCCCCCCOc1cc2c(cc1/C(C)=C/c1ccc(C(=O)O)cc1)C(C)(C)CCS2(=O)=O,276% (inactive),–
COc1ccnc(CS(=O)c2nc3cc(OC(F)F)ccc3[nH]2)c1OC (stereo unspecified),–,21200 nM (active)
N#C/C(=C1\Nc2ccccc2S1)c1ccnc(NCCc2cccnc2)n1,–,1340 nM (active)
COc1cc(CCc2cc(NC(=O)c3ccc(N4CC(C)NC(C)C4)cc3)n[nH]2)cc(OC)c1 (stereo unspecified),216% (inactive),–
COc1cc(C(=O)O)ccc1NC(=O)C1NC(CC(C)(C)C)C(C#N)(c2ccc(Cl)cc2F)C1c1cccc(Cl)c1F (stereo unspecified),221% (inactive),–
NC(=O)c1cccc2[nH]c(-c3ccc(C4CCCN4)cc3F)nc12 (stereo unspecified),14.9% (inactive),–
C[C@@H](c1ccc2nccn2c1)n1nnc2ncc(-c3cnn(C)c3)nc21,54.4% (inactive),–
C=C(NC(=O)C(=C)NC(=O)c1csc(C2=NC3c4csc(n4)C4NC(=O)c5csc(n5)C(C(C)(O)C(C)O)NC(=O)C5CSC(=N5)/C(=C/C)NC(=O)C(C(C)O)NC(=O)c5csc(n5)C3(CC2)NC(=O)C(C)NC(=O)C(=C)NC(=O)C(C)NC(=O)C(C(C)CC)NC2C=Cc3c(C(C)O)cc(nc3C2O)C(=O)OC4C)n1)C(N)=O (stereo unspecified),27.1% (inactive),–
Cc1nc2cc(C(=O)NCc3ccccn3)nn2c(C)c1Cc1cccc(Cl)c1,-6.53% (inactive),–
Cc1cc(-c2nc3cc(F)ccc3s2)ccc1NC(=O)[C@@H](N)CCCCN,73.1% (inactive),–
NS(=O)(=O)c1ccc(N2N=C(c3ccccc3)CC2c2ccccc2)cc1 (stereo unspecified),-13.8% (inactive),–
